ATXN viability: Viability Counterscreen for Primary qHTS for Inhibitors of ATXN expression | S2 cells (HEK-293 line with an ATXN2-luciferase reporter) viability, CellTiter-Fluor protease fluorescence, 24 h | Potency, µM (series often up to 56.7 µM), most hits filed as cytotoxic | 400,000 compounds, 0.49% hits; note: nearly all actives have a fitted effect of over 40% in size
HepG2 viability: qHTS for Inhibitors of TGF-b: Cytotox Counterscreen. AID 588856, 2011. HepG2 CAGA-GFP viability, ATP luminescence, 18 h. Potency, µM (top dose mostly 46.1 µM), inactives show at the top dose activity change, negative = cytotoxicity, usual class: cytotoxic. 410,000 compounds, 0.76% hits
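HepG2 CAGA-GFP cells (1000/well, DMEM with 1% FBS) received compound, then TGF-beta at 500 pg/mL final, and were incubated 18 hours at 37 degrees C. Viability was read by CellTiter-Glo luminescence. Media-only wells were set as complete cell-killing and DMSO as no toxicity.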
TGFb SMAD3 inh: qHTS for Inhibitors of TGF-b. HepG2 CAGA-GFP TGF-b/SMAD3 reporter, GFP fluorescence, 18 h; TGF-beta stimulated, 500 pg/mL final. Potency, µM (doses to about 46.1 µM), for the others: top-dose activity, negative = inhibition, most hits filed as inhibitors. 410,000 compounds, 1.2% hits. AID 588855, 2011; note: % is set by controls: 0 for no effect and ±100 for the full control effect; nearly all actives have a fitted effect of over 65% in size
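HEPG2 CAGA-GFP cells (1000/well, DMEM with 1% FBS) were pre-incubated 2 h at 37 degrees C, given compound by pin tool, then stimulated with TGF-beta at 500 pg/mL final for 18 h before per-cell GFP fluorescence imaging.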
Gal4-VP16 FLuc: VP16 counterscreen qHTS for inhibitors of ROR gamma transcriptional activity; Drosophila S2 Gal4-VP16 UAS-luciferase, luminescence, 20 h; Potency, µM (series often up to 53.6 µM), without a hit: at the top dose activity, negative = inhibition, hits mostly inhibitors; 310,000 compounds, 3.5% hits;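 note: Gal4-VP16 expression switched on by copper sulfate through the metallothionein promoter; % is set by controls: 0 for no effect and ±100 for the full control effect; nearly all actives have a fitted effect of over 50% in size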
RORgamma inh: qHTS for inhibitors of ROR gamma transcriptional activity. Nuclear receptor ROR-gamma (Mus musculus), P51450. Drosophila S2 Gal4-RORgamma UAS-luciferase reporter, 20 h. Potency, µM (series often up to 53.6 µM), inactives show top-dose activity change, negative = inhibition, hits mostly inhibitors. 310,000 compounds, 5.4% hits; note: % is set by controls: 0 for no effect and ±100 for the full control effect; nearly all actives have a fitted effect of over 60% in size
Target sequence (P51450 whole entry, looked up, the tested form may be a part): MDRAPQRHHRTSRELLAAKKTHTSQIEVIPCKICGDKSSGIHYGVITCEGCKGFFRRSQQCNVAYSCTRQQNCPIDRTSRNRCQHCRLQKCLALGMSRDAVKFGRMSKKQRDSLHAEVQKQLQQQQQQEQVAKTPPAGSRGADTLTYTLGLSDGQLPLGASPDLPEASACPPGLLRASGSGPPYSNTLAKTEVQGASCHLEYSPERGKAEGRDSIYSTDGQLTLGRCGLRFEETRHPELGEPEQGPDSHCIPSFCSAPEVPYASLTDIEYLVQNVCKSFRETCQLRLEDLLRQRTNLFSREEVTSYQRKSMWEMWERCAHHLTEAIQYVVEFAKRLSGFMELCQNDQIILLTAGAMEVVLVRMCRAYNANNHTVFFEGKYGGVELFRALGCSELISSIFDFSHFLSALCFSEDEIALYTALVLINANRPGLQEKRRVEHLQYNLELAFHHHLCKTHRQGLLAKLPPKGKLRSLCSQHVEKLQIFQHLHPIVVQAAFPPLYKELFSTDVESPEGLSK
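In this cell-based reporter format, copper sulfate (700 uM final) drives Gal4–ROR gamma fusion expression from a metallothionein promoter in Drosophila Schneider cells; compounds preincubated 1 hr, reporter read after 20 hr at ambient temperature.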
ATXN2 expr inh: Primary qHTS for Inhibitors of ATXN expression; 360,000 compounds, 0.72% hits; AID 1745845, 2022; Potency, µM (highest dose often 57 µM), inactives show at the top dose activity change, negative = inhibition, actives largely listed as inhibitors; HEK-293 ATXN2-luciferase reporter, luminescence, 24 h; note: % is set by controls: 0 for no effect and ±100 for the full control effect; nearly all actives have a fitted effect of over 55% in size
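qHTS (up to 57 uM final) was run with 24 h compound exposure of reporter cells at 37 °C. Each well was multiplexed: SteadyGlo luminescence measured ATXN2-luciferase expression after a fluorogenic Gly-Phe-AFC viability readout (25 uM final).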
An asterisk follows results filed as active; i = inactive; ? = inconclusive; / = no result shown; [ ] = another dose, or the depositor's remark. A selection: hits, their analogues and other compounds. The true share with any hit is near 6.1%. Calls come from the whole dose curve; as a rule, active = well fitted curve in the direction sought with a large enough effect; inconclusive = small, poorly fitted or top-dose-only effect, or another doubt; inactive = no such curve, though single readings can be large; an effect the other way counts as inactive or inconclusive. Potency is the fitted concentration of half-maximal effect.

SMILES | ATXN viability | HepG2 viability | TGFb SMAD3 inh | Gal4-VP16 FLuc | RORgamma inh | ATXN2 expr inh
Nc1nnc(COc2ccc(Br)cc2Br)s1 | i | -10.5% | 6.7% | -5.6% | 2.7% | 23.9%
CC(C)c1ccc(C(N)=S)cc1 | i | -5.7% | -6.7% | 17.8µM* | 3.98µM* | /
O=S(=O)(c1ccc(Cl)c(Cl)c1)c1snnc1-c1ccccc1 | 12.6µM* | 15.8µM* | ? | ? | 20µM* | 28.2µM*
COCc1[nH]nc2c1C(c1ccccc1Cl)C(C#N)=C(N)O2 (stereo not given) | i | -1.6% | 4.6% | -16.6% | -22.0% | 4.3%
CCN(C(=O)CN1C(=S)NC(C)(C)CC1C)c1ccc(C)c(C)c1 (stereo not given) | i | -4.1% | 8.7% | ? | 7.08µM* | -20.0%
COc1ccc(-c2cc(NCCc3ccncc3)n3ncnc3n2)cc1 | i | -4.6% | -5.0% | ? | 4.3% | -23.0%
CC1CCCN(S(=O)(=O)c2ccc(C(=O)Nc3nnc(C4=COCCO4)o3)cc2)C1 (stereo not given) | / | / | / | 1.12µM* | 0.794µM* | /
CCOC(=O)C1=C(NC(=S)NC(=O)c2ccccc2)c2ccccc2CC1(C)CC (stereo not given) | i | -15.7% | 0.0% | 7.08µM* | 6.31µM* | 70.1%
COc1cccc(COc2cc3ccccc3nc2C)c1 | i | -26.9% | -14.8% | 5.01µM* | -27.0% | 27.6%
CCCOc1ccc(C2CC(=O)Nc3c2c(=O)n(C)c(=O)n3C)cc1OC (stereo not given) | i | 8.1% | 0.9% | / | / | 10.8%
CCOC(=O)c1c(C)[nH]c(N=Nc2ccccc2C)c1C | i | -34.5% | -7.5% | ? | 3.98µM* | 54.4%
N=c1c2c(-c3ccccc3)c(-c3ccccc3)n(Cc3ccco3)c2ncn1CCO | 14.1µM* | -100.0% | ? | -11.6% | -9.8% | ?
COc1ccc2[nH]c(O)c(N=O)c2c1 | i | 5.8% | -18.5% | ? | 0.3% | -0.2%
COc1ccc(CNC(=O)c2cccc3c(-c4ccc(F)c(F)c4)coc23)cc1OC | i | -22.1% | -25.2% | / | / | 0.0%
CC(C)CCNC(=S)Nc1ccc([N+](=O)[O-])cc1 | ? | -46.8% | ? | ? | ? | ?
O=C1NC(=O)C(Cc2ccccc2)(C2CCN(Cc3cccn3-c3cccnc3)CC2)N1 (stereo not given) | i | / | / | / | / | /
Cc1cccc(-c2nsc(SCC(=O)Nc3ccc4c(c3)OCO4)n2)c1 | i | -13.9% | -2.6% | -5.0% | -12.5% | 55.6%
CCN(C(=O)Cn1nc2c3cc(F)ccc3n(Cc3cccc(C)c3)cc-2c1=O)c1cccc(C)c1 | i | 0.0% | 8.8% | / | / | 13.9%
Fc1cc(-c2cccc3ncc(-c4cnn(C5CCNCC5)c4)nc23)cc(F)c1CN1CCOCC1 | / | / | / | / | / | 24.3µM*
CC(C)c1ccc(C(=O)NC(=S)NCc2cccnc2)cc1 | i | -25.4% | -8.8% | ? | 2.82µM* | 9.3%
CCOCCCNC(=S)NCCc1ccccc1 | ? | 31.4% | -12.7% | 12.6µM* | 11.2µM* | 25.7%
COc1ccc(/C=N/Nc2nc(=O)[nH]nc2C)cc1OC | i | -25.6% | 1.9% | 7.9% | 11.2µM* | 13.9%
COC(=O)C1=C2SCC(=O)N2C(N)=C(C#N)C1 | i | -10.6% | 4.3% | -2.6% | -15.4% | -10.7%
COc1ccc(N2CCN(C(=O)c3cc(S(=O)(=O)N4CCC(C)CC4)cn3C)CC2)cc1 | i | -0.1% | ? | / | / | 9.2%
CN(C)CCCN(C(=O)c1ccc(S(=O)(=O)N2CCc3ccccc3C2)cc1)c1nc2ccc(F)cc2s1 | ? | -89.1% | ? | 11.2µM* | ? | ?
SMILES | ATXN viability | HepG2 viability | TGFb SMAD3 inh | Gal4-VP16 FLuc | RORgamma inh | ATXN2 expr inh
CN(c1ccccc1)C1CCCCC1NS(=O)(=O)c1ccc(Cl)cc1 (stereo not given) | ? | -82.7% | 11.2µM* | ? | -18.6% | /
Cc1cccc(C(=O)NNC2=C(C(=O)C(F)(F)F)CCC2)c1O | i | -43.6% | ? | 10µM* | 6.31µM* | ?
c1ccc(N(c2ccccc2)c2nc(N3CCCC3)nc(-n3ccnc3)n2)cc1 | ? | 8.1% | -5.9% | 11.2µM* | 7.08µM* | -24.8%
C#CCOc1ccc(C2C(C(=O)OC)=C(C)NC3=C2C(=O)c2ccccc23)cc1OCC (stereo not given) | ? | 6.4% | 5.9% | / | / | -22.6%
CN1CCN(C(=S)c2cn(CCOc3ccccc3)c3ccccc23)CC1 | i | -0.7% | -17.2% | ? | 11.2µM* | /
CC(CCC(C)[n+]1cccc(C#N)c1)[n+]1cccc(C#N)c1 (stereo not given) | / | 3.4% | 20.4% | / | / | /
CN(C)NC(=S)NC1CC2CCC1C2 (stereo not given) | i | -6.9% | 5.1% | 12.6µM* | 5.62µM* | 6.4%
O=C(N/N=C/c1ccc(-c2cccc(C(F)(F)F)c2)o1)c1cccc(F)c1 | ? | -25.2% | ? | 1.26µM* | 2µM* | ?
CC(C)c1ccc(OCc2ccc(C(=O)O)o2)cc1 | i | 2.8% | -17.5% | ? | 2.82µM* | -30.6%
Cn1nnnc1Sc1ncnc2scc(-c3cccc4c3sc3ccccc34)c12 | ? | -45.3% | 10µM* | / | / | 15.8µM*
COc1cc(SC)ccc1C(=O)Nc1ncc(C)s1 | i | -40.6% | ? | ? | 2.51µM* | /
CCc1nn(CC(=O)NCc2ccco2)c(=O)c2cc3cc(F)ccc3n12 | i | -3.1% | -15.9% | / | / | 3.4%
COc1cc(OC)c(NC(=O)Cn2cnc3sc(C)c(S(=O)(=O)N4CCN(C)CC4)c3c2=O)cc1Cl | i | -13.3% | -16.5% | / | / | 4.5%
CCOc1ccccc1-c1nn2c(Cc3ccccc3)nnc2s1 | i | 12.6µM* | ? | -3.9% | -26.3% | -12.5%
COc1ccc(F)cc1-c1cc(NC=O)c2ncc(-c3cccc(C(F)(F)F)c3)n2c1 | ? | 12.6µM* | ? | / | / | -34.3%
O=C1OC(c2ccc(F)cc2)=C/C1=C\c1ccc([N+](=O)[O-])o1 | / | / | / | ? | -39.6% | /
